Here are results for five compounds from PubChem BioAssay.

Assay [1] can be described thus: compounds binding Alexa647 anti-His antibody – biochemical, small-molecule microarray, 635 nm fluorescence, artefact control for SMM control protein annotation, primary screen (AID 1128).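 Further: score merges feature fluorescence with signal-to-noise for each printed compound spot.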 The conditions noted are these: higher = more signal.
The subject of assay [2] is Human papillomavirus type 1a E7 protein (residues 1-88). Description: HPV1a E7 small-molecule binders, primary screen, biochemical, small-molecule microarray, residues 1-88, 635 nm (AID 1129). The conditions noted are these: small-molecule microarray binding, fluorescence 635 nm; higher = more signal.
Assay [3] addresses Focal adhesion kinase 1 (Homo sapiens) (UniProt Q05397). Nature of the assay: PTK2 protein binding on printed compound slides – biochemical, small-molecule microarray, 635/667 nm fluorescence, BSA, DTT, primary screen (AID 1130).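 Further: composite of spot emission at 667 nm and signal to noise over triplicate slides.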 Conditions: 635 nm fluorescence, higher = more signal.
Assay [4] has as its system Fibrinogen (Alexa647-labelled). Description: Alexa647-fibrinogen binding to printed small molecules – biochemical, small-molecule microarray, 635/667 nm fluorescence, artefact control for SMM control-protein annotation, profiling panel (AID 1131).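 Further: z-score merges 667 nm fluorescence with per-spot signal-to-noise over triplicate slides.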 The conditions noted are these: fibrinogen-A647 binding fluorescence, higher = more signal.
The target of assay [5] is Follistatin (Homo sapiens) (UniProt P19883). Description: FST protein binding to printed compounds – biochemical, small-molecule microarray, 635/667 nm fluorescence, primary screen (AID 1132). The conditions noted are these: 635 nm fluorescence, higher = more signal.
Assay [6] concerns the target Fibroblast growth factor 2 (Homo sapiens) (UniProt P09038). Description: basic fibroblast growth factor binding to printed compounds – biochemical, small-molecule microarray, 635/667 nm fluorescence, primary screen (AID 1133). The conditions noted are these: FGF2, fluorescence 635/667, higher = more signal.
A short description of assay [7]: JC-1 mitochondrial potential readout, lung cancer cells – cell-based, A549, JC-1 fluorescence, basal, 24 h, 100 nL, profiling panel (AID 1138).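 Further: A549 lung adenocarcinoma cells under basal conditions with no added stimulus; test concentration not given here.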 The conditions noted are these: higher = more signal.
Assay [8] relates to Lefty1. Description: Lefty1 protein binding to printed compounds – biochemical, small-molecule microarray, 635/667 nm fluorescence, primary screen (AID 1139). The conditions noted are these: fluorescence 635/667, higher = more signal.
Assay [9] relates to wheat germ agglutinin (Triticum aestivum), Alexa647-labelled. Description: Alexa647-WGA lectin binding to printed small molecules – biochemical, small-molecule microarray, 635/667 nm fluorescence, artefact control for SMM control-protein annotation, profiling panel (AID 1140).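 Further: score merges 667 nm feature emission with signal to noise over triplicate slides.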 Conditions: WGA-A647 binding, 635 nm fluorescence, higher = more signal.
Assay [10] has as its target Luciferin 4-monooxygenase (Photinus pyralis) (UniProt P08659). Description: inhibition of purified Photinus pyralis luciferase – biochemical, luminescence, purified enzyme, 2006 set, primary screen (AID 1141).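 Further: cell-free assay with purified firefly luciferase at 100 ng per well in PBS; test concentration not given here.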 Conditions: purified firefly luciferase, SteadyGlo luminescence, 30 min; higher = more signal, called active from +8 up or from −8 down.
Assay [11] concerns Wnt5a (protein binding on small-molecule microarray). Nature of the assay: small molecules binding Wnt5a protein – biophysical, small-molecule microarray, 635/667 nm fluorescence, primary screen (AID 1142).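 Further: fluorescence read at 667 nm with signal to noise per printed feature.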 The conditions noted are these: 635 nm fluorescence, higher = more signal.
Assay [12] in a line: ATP-based viability of Huh7 replicon cells – cell-based, CellTiter-Glo luminescence, basal, 48 h, cytotoxicity control for HCV replication inhibitor project, primary screen (AID 1143).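 Further: Huh7 hepatoma cells carrying a hepatitis C replication reporter with no stimulus; test concentration not given here.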 The conditions noted are these: higher = more signal, called active from +8 up or from −8 down.
Assay [13] in a line: Pseudomonas biofilm growth suppression – PAO1 strain, BacTiter-Glo luminescence, LB-PBS, primary screen (AID 1144). The conditions noted are these: P. aeruginosa PAO1 biofilm, 12 h, higher = more signal.
A short description of assay [14]: basal CRE-LacZ reporter activity in PC12 – cell-based, unstimulated, primary screen (AID 1145). Conditions: no forskolin, luminescence, 4.5 h, higher = more signal, called active from +8 up or from −8 down.
Assay [15] can be described thus: forskolin-driven CRE-LacZ activity in PC12 – cell-based, CRE-LacZ reporter, forskolin-stimulated, primary screen (AID 1146).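 Further: PC12 cells with 6xCRE LacZ reporter stimulated by forskolin 10 µM; beta-galactosidase reporter signal reflecting CREB driven transcription.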 Conditions: luminescence, 4.5 h, higher = more signal, called active from +8 up or from −8 down.
Assay [16] addresses Streptavidin (Streptomyces avidinii) (UniProt P22629). Nature of the assay: compounds binding control protein streptavidin – biophysical, small-molecule microarray, 635/667 nm fluorescence, artefact control for SMM compound annotation, primary screen (AID 1147).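 Further: signal reflects streptavidin binding to arrayed compounds as a control protein.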 The conditions noted are these: higher = more signal.
Assay [17] in a line: probe aInhba binding on compound microarray – biochemical, small-molecule microarray, 635/667 nm fluorescence, primary screen (AID 1148).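 Further: score merges 667nm spot fluorescence with signal-to-noise for antibody binding to printed compounds.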 The conditions noted are these: higher = more signal.
Assay [18] has as its target Torsin-1A (Homo sapiens) (UniProt O14656). Nature of the assay: TOR1A wild-type binding on microarray – cell lysate, small-molecule microarray, lysate, 635/667 nm, primary screen (AID 1149). Conditions: COS7 hTOR1A-WT lysate, 635 nm fluorescence, higher = more signal.
The target is the same in assay [19]. Description: torsin A mutant lysate binding on microarrays – cell lysate, small-molecule microarray, COS7 lysate, 635/667 nm fluorescence, primary screen (AID 1150).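 Further: score pools 667 nm emission and signal to noise measuring lysate protein binding.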 Conditions: COS7 hTOR1A mutant lysate, 635 nm fluorescence, higher = more signal.
Assay [20] relates to Sonic hedgehog protein (Shh). Description: Sonic hedgehog microarray binding compounds – biochemical, small-molecule microarray, 635/667 nm fluorescence, primary screen (AID 1151).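 Further: Shh protein binding to compounds spotted on small-molecule microarray slides; score combines spot fluorescence intensity with signal-to-noise across triplicate slides.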 The conditions noted are these: 635 nm fluorescence, higher = more signal.

Active and inactive are the calls of the source. Unless noted, how the calls were made is not given here.

Follistatin (Homo sapiens), sequence (P19883 whole entry, looked up): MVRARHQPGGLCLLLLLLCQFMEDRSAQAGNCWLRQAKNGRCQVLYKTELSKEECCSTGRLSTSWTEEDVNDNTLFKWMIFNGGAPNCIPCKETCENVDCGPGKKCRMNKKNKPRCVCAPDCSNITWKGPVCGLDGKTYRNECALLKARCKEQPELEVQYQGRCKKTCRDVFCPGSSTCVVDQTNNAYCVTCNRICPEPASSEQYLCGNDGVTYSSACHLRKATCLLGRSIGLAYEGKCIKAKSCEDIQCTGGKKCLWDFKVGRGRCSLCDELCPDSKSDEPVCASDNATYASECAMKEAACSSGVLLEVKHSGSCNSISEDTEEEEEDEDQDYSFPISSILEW
Streptavidin (Streptomyces avidinii), sequence (P22629 whole entry, looked up): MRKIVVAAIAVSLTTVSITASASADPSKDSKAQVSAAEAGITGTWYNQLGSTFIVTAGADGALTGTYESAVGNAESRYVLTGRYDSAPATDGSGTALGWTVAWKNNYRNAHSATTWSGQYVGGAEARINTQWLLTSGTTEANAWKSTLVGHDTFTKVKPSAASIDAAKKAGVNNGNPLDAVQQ
Fibroblast growth factor 2 (Homo sapiens), sequence (P09038 whole entry, looked up): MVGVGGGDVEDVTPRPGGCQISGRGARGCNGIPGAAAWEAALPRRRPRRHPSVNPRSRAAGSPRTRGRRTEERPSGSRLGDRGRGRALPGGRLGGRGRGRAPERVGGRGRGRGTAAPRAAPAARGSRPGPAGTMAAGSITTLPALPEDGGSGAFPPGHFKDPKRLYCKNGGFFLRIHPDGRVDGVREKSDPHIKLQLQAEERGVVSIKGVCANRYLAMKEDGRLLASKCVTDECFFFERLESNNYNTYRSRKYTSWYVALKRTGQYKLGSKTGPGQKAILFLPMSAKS
Luciferin 4-monooxygenase (Photinus pyralis), sequence (P08659 whole entry, looked up): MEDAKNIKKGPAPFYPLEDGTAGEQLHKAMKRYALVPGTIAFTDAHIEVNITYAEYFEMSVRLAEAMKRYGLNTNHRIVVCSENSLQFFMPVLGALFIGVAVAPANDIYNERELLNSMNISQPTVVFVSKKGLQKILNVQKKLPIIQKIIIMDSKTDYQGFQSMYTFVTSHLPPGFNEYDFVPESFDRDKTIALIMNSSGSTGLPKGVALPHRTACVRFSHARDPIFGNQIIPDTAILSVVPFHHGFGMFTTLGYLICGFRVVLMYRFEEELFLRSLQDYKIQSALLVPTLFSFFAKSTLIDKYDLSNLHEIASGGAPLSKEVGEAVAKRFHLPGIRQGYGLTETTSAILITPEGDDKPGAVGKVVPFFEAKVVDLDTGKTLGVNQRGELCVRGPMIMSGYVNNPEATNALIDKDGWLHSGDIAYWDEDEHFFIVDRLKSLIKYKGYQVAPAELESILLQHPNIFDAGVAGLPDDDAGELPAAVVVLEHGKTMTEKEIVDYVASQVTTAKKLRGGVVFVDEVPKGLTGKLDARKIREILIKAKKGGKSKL
Torsin-1A (Homo sapiens), sequence (O14656 whole entry, looked up): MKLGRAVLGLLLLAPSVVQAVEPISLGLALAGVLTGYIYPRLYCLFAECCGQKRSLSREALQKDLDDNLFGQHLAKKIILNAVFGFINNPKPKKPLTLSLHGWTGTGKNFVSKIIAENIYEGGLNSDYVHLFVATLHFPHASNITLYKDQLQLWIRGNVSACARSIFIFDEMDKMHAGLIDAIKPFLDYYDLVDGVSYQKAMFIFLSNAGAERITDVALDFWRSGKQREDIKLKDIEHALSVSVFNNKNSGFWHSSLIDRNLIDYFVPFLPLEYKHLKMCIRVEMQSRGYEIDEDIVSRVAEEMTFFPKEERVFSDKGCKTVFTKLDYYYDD
Focal adhesion kinase 1 (Homo sapiens), sequence (Q05397 whole entry, looked up): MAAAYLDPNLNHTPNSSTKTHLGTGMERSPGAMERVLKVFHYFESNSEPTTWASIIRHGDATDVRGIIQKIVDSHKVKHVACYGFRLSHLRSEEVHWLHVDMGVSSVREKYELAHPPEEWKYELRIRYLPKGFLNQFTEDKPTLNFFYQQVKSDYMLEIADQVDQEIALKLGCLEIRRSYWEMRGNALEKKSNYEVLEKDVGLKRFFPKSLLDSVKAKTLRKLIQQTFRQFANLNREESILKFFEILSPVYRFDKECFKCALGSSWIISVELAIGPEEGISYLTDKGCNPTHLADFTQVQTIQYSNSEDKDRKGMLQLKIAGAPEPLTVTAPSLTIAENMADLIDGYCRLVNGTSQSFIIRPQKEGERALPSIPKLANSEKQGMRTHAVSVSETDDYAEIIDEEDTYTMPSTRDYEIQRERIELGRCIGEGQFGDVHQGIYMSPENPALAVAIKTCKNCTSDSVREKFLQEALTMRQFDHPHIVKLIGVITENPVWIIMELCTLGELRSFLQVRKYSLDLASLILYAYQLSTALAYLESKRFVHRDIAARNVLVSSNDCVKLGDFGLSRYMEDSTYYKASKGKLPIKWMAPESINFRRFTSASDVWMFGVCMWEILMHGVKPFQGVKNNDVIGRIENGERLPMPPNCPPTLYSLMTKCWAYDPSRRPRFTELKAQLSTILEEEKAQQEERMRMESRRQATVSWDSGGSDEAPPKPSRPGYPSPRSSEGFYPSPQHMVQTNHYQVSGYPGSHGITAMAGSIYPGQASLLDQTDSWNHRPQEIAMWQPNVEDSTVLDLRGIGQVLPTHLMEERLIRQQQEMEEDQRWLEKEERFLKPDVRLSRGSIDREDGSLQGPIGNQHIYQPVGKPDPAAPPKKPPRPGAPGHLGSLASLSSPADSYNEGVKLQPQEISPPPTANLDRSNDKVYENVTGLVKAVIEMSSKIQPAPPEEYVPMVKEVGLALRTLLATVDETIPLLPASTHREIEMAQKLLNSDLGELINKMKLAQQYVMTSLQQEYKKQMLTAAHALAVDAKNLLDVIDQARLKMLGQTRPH

With `CCCNC(=O)[C@@]1(C)c2ccccc2C(=O)N(Cc2ccccc2)[C@H]1c1ccc(CO)cc1`, the composite z-score was 1.8 in assay [1]; 0.0323 in assay [2]; 1.28 in assay [3]; -0.872 in assay [4]; -0.571 in [5]; -0.258 in assay [6]. Further, the composite z-score is -0.975 in assay [8]; -0.231 in [9]; -0.15 in assay [11]; -1 in assay [16]; 0.101 in [17]; -0.102 in [18]. The composite z-score was -1.96 in [19] and -0.203 in assay [20]. The z-score in [7] was 1.03; in [10], -1.18 (inactive); in assay [12] it was -0.535 (inactive); in assay [13], 0.62 (inactive); in [14] it was 0.0924 (inactive); in [15] it was -0.163 (inactive).
Consider `C=CCC(OC(C)=O)[C@@H]1[C@@H](N(Cc2ccc(-c3ccccc3)cc2)C(=O)c2ccc(C)cc2)c2cc(OCCCO)ccc2N1C(=O)Cc1ccc2ccccc2c1` (stereo not given in full), for which the composite z-score in assay [1] is 0.0102; in assay [2], -0.823; in assay [3] it was -0.0958; in assay [4], 0.0701; in assay [5] it was 0.37; in assay [6] it was -0.154. For the same compound, the composite z-score in assay [8] is 0.293; in assay [9] it was 0.0607; in assay [11], -0.0632; in [16], 0.129; in assay [17] it was -0.0986; in [18], 0.0508. For the same compound, the figures for the composite z-score in assay [19] and in assay [20] were -0.577 and 1, respectively. For the same compound, the z-score in [7] was 3.13; in assay [10], -2.19 (inactive); in assay [12], -0.889 (inactive); in assay [13], -0.0727 (inactive); in assay [14], 1.66 (inactive); in [15], -0.515 (inactive).
Turning to `[N-]=[N+]=NCc1ccccc1[C@H]1OC(c2ccc(OCCCO)cc2)=N[C@@]1(Cc1ccccc1)C(=O)NCCN1CCOCC1`, the composite z-score was 2.04 in assay [1]; 1.26 in [2]; 0.514 in assay [3]; 0.915 in assay [4]; 1.33 in assay [5]; 1.63 in [6]. Moreover, the composite z-score came out at 0.332 in assay [8]; 0.531 in assay [9]; 0.526 in assay [11]; 1.13 in assay [16]; 0.555 in [17]; 1.03 in [18]. In addition, the figures for the composite z-score in assay [19] and in [20] were 0.604 and 0.502, respectively. Besides, the z-score in [7] is 1.87; in [10], -3.29 (inactive); in assay [12], -3.01 (inactive); in assay [13], -0.206 (inactive); in [14], 1.53 (inactive); in assay [15] it was -0.355 (inactive).
`COc1ccc(C(O)C2C=CC3C(=O)N(c4ccccc4)C(=O)C3N2Nc2ccc(C(C)C)cc2)c2ccccc12` (stereo not given): the composite z-score in [1] was 1.74; in assay [2], 1.25; in assay [3], 0.588; in assay [4], 0.976; in [5], 0.862; in assay [6], -0.25. Moreover, the composite z-score was 0.031 in assay [8]; 0.838 in assay [9]; 0.295 in assay [11]; 1.92 in [16]; 0.216 in [17]; 0.724 in assay [18]. Further, the composite z-score in assay [19] is 1.01; in assay [20], -0.328. Also, the z-score is 0.543 in [7]; -1.65 (inactive) in assay [10]; 0.0927 (inactive) in [12]; -1.88 (inactive) in [13]; 0.632 (inactive) in assay [14]; -0.557 (inactive) in [15].
As for `COCCOC(=O)N1C(=O)[C@@]2(c3cc(C#CC4=CCCCC4)ccc31)[C@H](C(=O)N1CCCCCCC1)[C@H]1C(=O)O[C@H](c3ccccc3)[C@H](c3ccccc3)N1[C@@H]2c1ccc(OCCO)cc1`, the composite z-score was 0.119 in assay [1]; 1.13 in assay [2]; 0.605 in [3]; 0.806 in assay [4]; 1.23 in [5]; 0.426 in [6]. Besides, the composite z-score worked out at 0.79 in assay [8]; 0.956 in assay [9]; 0.636 in assay [11]; 1.29 in assay [16]; 0.515 in assay [17]; 1.04 in [18]. Further, the composite z-score came to 0.877 in [19] and 1.25 in [20]. For the same compound, the z-score in [7] was -1.22; in assay [10] it was -0.866 (inactive); in [12], -3.96 (inactive); in assay [13], -0.0896 (inactive); in assay [14] it was -0.199 (inactive); in [15] it was 0.463 (inactive).
